Screening results: PubChem BioAssay, several laboratories
EBI2 antag: EBI2 (human) antagonism; P32249; EBI2 beta-arrestin recruitment, luminescence, 7a,25-OHC stimulated; inhibition, % at 5 µM; hit rate 0.81% among 360,000; in the data active = inhibition above about 38%;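 note: enzyme fragment complementation signal reports receptor beta-arrestin coupling in cells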
SENP6 inh: inhibitors of human SENP6 protease; Q9GZR1; Recombinant SENP6 catalytic domain, aminoluciferin luminescence; inhibition, % at 10 µM; hit rate 1.8% among 330,000; AID 2599;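 active = inhibition above about 50% at the single tested dose, limit read from the data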
SENP8 block-1: inhibitors of human SENP8 protease; Q96LD8; recombinant SENP8, Nedd8 substrate fluorescence; inhibition, % at 20 µM; hit rate 0.64% among 360,000; in the data active = inhibition mostly above about 40%, no sharp cut-off; inactive = mostly below about 27%
Target sequence (Q96LD8 whole entry, looked up): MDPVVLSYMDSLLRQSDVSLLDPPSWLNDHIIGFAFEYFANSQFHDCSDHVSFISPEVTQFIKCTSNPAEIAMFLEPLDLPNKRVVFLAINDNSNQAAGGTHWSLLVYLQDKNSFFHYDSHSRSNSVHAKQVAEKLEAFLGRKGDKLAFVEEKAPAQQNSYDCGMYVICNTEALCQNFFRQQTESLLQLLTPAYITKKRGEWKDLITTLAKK
SENP7 block: inhibitors of human SENP7 protease; inhibition, % at 5 µM; recombinant SENP7, Z-RLRGG-aminoluciferin luminescence, 40 min; Q9BQF6; AID 434973; hit rate 1.5% among 330,000;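 active = inhibition above about 50% at the single test dose, limit read from the data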
AHR activator: human AHR activation; P35869; AHR-responsive luciferase reporter cells, luminescence; activation, % at 5 µM; hit rate 2.5% among 320,000; AID 2796; in the data active = activation above about 47%
SENP8 block-2: SENP8 protease inhibition; Q96LD8; purified SENP8, Z-RLRGG-aminoluciferin cleavage, luminescence; inhibition, % at 10 µM; hit rate 1.2% among 330,000; in the data active = inhibition above about 50%
AHR act cf: confirmation of human aryl hydrocarbon receptor activators. shares compounds with AHR activator. human cells, AHR-responsive luciferase reporter, luminescence. activation, % at 9 µM. hit rate 87% among 2,300. AID 2845; in the data active = activation above about 49%;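 note: HepG2 hepatoma cells carrying a DRE-driven firefly luciferase reporter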
PXR counter: counter-screen for AHR activators: human PXR activators; shares compounds with AHR activator; cell-based PXR reporter, luciferase luminescence; activation, % at 11.6 µM; hit rate 88% among 2,300; in the data active = activation above about 11%;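 note: human hepatoma DPX-2 cells expressing full-length human PXR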
Target sequence (O75469 whole entry, looked up): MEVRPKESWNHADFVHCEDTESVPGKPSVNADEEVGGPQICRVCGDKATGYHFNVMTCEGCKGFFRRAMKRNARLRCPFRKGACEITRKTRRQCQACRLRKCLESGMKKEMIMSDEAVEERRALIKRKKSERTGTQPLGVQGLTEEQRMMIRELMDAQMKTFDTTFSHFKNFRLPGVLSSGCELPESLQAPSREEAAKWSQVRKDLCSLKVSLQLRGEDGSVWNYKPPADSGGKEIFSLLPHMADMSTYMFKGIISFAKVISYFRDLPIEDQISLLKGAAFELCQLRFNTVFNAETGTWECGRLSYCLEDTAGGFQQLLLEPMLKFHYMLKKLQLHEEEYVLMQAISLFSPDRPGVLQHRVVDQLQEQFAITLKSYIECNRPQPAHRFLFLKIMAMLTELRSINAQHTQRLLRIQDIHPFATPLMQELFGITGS
Each line names hits and unclear results; the compound was inactive in the other large screens (follow-up assays come after a bar, where shown). Compounds with a hit are over-represented: about 5% of the library has one in this group of screens.

Cn1cc(/C=C(\NC(=O)c2ccccc2)C(=O)N2CCOCC2)c2ccccc21	AHR activator 85.3 | AHR act cf inactive | PXR counter 87.4
Cc1ccccc1N=C1N=C(N)c2ccccc21	none
Cc1nc2ccccc2c2oc(C(=O)N3CC(C)CC(C)C3)cc12 (stereo unspecified)	none
COc1ccc(C(=O)c2c3ccc(C(F)(F)F)cc3[n+]([O-])n2CCCC(N)=O)cc1	none
Cc1ccc(-c2[nH]c(-c3ccc(Cl)cc3)nc2SCC(=O)NCC2CCCO2)cc1 (stereo unspecified)	AHR activator 107.6 | AHR act cf 83.5 | PXR counter 85.7
NC(N)=Nc1nc(-c2ccccc2)c2cc(F)ccc2n1	none
C/C(=N\Nc1ccc([N+](=O)[O-])cc1[N+](=O)[O-])c1ccc(-n2nncc2C(C)(C)C)cc1	AHR activator 120.4 | AHR act cf 77.8 | PXR counter 37.9
O=C(NCc1cccnc1)c1cc(S(=O)(=O)N2CCCC2)c(Cl)cc1Cl	none (no result: AHR activator)
CCN1CCN(c2ccc(S(=O)(=O)N3CCCCC3)cc2NC(=O)CCNC(C)=O)CC1	none (no result: SENP6 inh, SENP7 block, AHR activator, SENP8 block-2)
O=C(CCNS(=O)(=O)c1ccc(F)cc1)N1CCN(c2ncccn2)CC1	none (no result: SENP6 inh, SENP7 block, AHR activator, SENP8 block-2)
O=C(CN1C2=NCCN2c2ccccc21)c1ccc(Br)s1	AHR activator 94 | AHR act cf 81 | PXR counter 14
CCC(C)(C)n1nnnc1C(c1cccnc1)N1CCN(c2cccc(C(F)(F)F)c2)CC1 (stereo unspecified)	none
Nc1[nH]ncc1C(=O)Nc1cccc(C(F)(F)F)c1	AHR activator 90.7 | AHR act cf 50.5
C=C(C)c1cccc(C(C)(C)NC(=O)Nc2ccc(Cl)cn2)c1	AHR activator 90.8 | AHR act cf 94.5 | PXR counter 73.4
CCC1CCCCN1Cc1nc(Cc2ccccc2Cl)no1 (stereo unspecified)	none
Cn1cc(-c2nc3ccccc3[nH]2)c2ccccc21	AHR activator 138.4 | AHR act cf 121.6 | PXR counter 64.0
O=C(Nc1ccccc1N1CCN(C(=O)c2ccc(Cl)cc2)CC1)c1cccc([N+](=O)[O-])c1	AHR activator 127 | AHR act cf 102 | PXR counter 87
O=c1c2ccccc2nc2n1CCO2	none
CN(C)S(=O)(=O)NCC1CCCN(Cc2ccc(-c3ccccc3)cc2)C1 (stereo unspecified)	none
Cc1occc1C(=O)NNC(=O)c1ccc(Br)o1	none
Oc1[nH]c2ccccc2c1N=Nc1c(F)c(F)c(Cl)c(F)c1F	none
Cc1ccc(S(=O)(=O)N(CCC(=O)O)c2ccccc2)cc1	none
COc1cc2c(cc1NC(=O)C(C)NCc1ccccc1)oc1ccccc12 (stereo unspecified)	AHR activator 117 | AHR act cf 133 | PXR counter 90
CN(C)S(=O)(=O)Oc1ccccc1C(=O)Nc1ccc(F)cc1F	AHR activator 124.3 | AHR act cf 92.8 | PXR counter 154.4
COc1ccc(C(=O)Nc2ccc(NC(=O)c3ccccc3)cc2)cc1S(=O)(=O)N1CCOCC1	none
CC1(c2nnnn2-c2ccc3c(c2)OCCO3)CCC(=O)N1CCc1c[nH]c2ccccc12 (stereo unspecified)	none (no result: SENP6 inh, SENP7 block, AHR activator, SENP8 block-2)
O=C1c2ccccc2NC(c2ccc(Br)s2)N1O (stereo unspecified)	AHR activator 79.9 (no result: EBI2 antag, SENP8 block-1) | AHR act cf 81.0 | PXR counter 24.7
Cc1c(C(=O)Nc2ccc(C(=O)Nc3ccccc3)cc2)cccc1[N+](=O)[O-]	none
COc1ccccc1NC(=O)c1ccc(-c2ccc(Br)cc2)o1	AHR activator 99 | AHR act cf 105 | PXR counter 11
CCn1ncc(Br)c1C(=O)Nc1ccc(OC(F)(F)F)cc1	AHR activator 95.7 | AHR act cf 91.4 | PXR counter 20.5
CC(C)=CCc1c2c(c3occ(-c4ccc(O)c(O)c4)c(=O)c3c1O)C=CC(C)(C)O2	none (no result: SENP6 inh, SENP7 block, AHR activator, SENP8 block-2)
CC(=O)c1ccc(NC(=S)Nc2cccc3ccccc23)cc1	SENP6 inh 91.2, SENP7 block 52.9, AHR activator 99.0, SENP8 block-2 64.5 | AHR act cf inactive | PXR counter 85.8
Fc1ccc(Nc2cccc3nccnc23)cc1	AHR activator 137 | AHR act cf 58 | PXR counter 13
CC(NC(=O)C1CCCN1S(=O)(=O)c1ccccc1)c1ccccc1 (stereo unspecified)	none
c1ccc(C2Nc3ccccc3-c3nc4ccccc4n32)nc1 (stereo unspecified)	AHR activator 79.8 | AHR act cf 87.8 | PXR counter 114.3
O=Nc1ccc(NOC(=O)c2ccccc2Br)cc1	none
CN(C)S(=O)(=O)c1ccc(C(=O)Nc2nc3ccccc3[nH]2)cc1	none
COc1cc2c(cc1NC(=S)Nc1cccc(C(F)(F)F)c1)oc1ccccc12	AHR activator 107 | AHR act cf 92 | PXR counter 29
Cc1ccc(N2CC(C(=O)Nc3ccccc3N3CCCC3)CC2=O)cc1 (stereo unspecified)	none
Fc1ccccc1/C=N/Nc1ncnc2nc[nH]c12	AHR activator 129.5 | AHR act cf 82.9 | PXR counter 39.6
CCOc1ccccc1N1CCN(CC(=O)Nc2ccccc2C(=O)NC2CC2)CC1	none
CCCNC(=O)Nc1nc2ccccc2s1	none
Nc1c(Cl)cc(C2=NCCn3nc4cc([N+](=O)[O-])ccc4c32)cc1Cl	AHR activator 118.0 | AHR act cf 103.7 | PXR counter 54.3
COc1ccc(CCNC(=O)c2ccc(Br)o2)cc1Br	none (no result: SENP6 inh, SENP7 block, AHR activator, SENP8 block-2)
Cc1ccc2[nH]c3c(=O)n4c(nc3c2c1)SCC4	AHR activator 123 | AHR act cf 150 | PXR counter 31
Cc1cccc(NC(=O)Cn2nc(-c3ccco3)ccc2=O)c1C	none
O=C(NCCc1ccccc1)c1n[nH]c2ccccc12	AHR activator 101 | AHR act cf 103 | PXR counter 71
O=C(Oc1coc(CSc2nnc(NC(=O)C3CC3)s2)cc1=O)c1c(F)cccc1F	none
NC(=O)c1c(NC(=O)c2cccnc2Cl)sc2c1CCCC2	AHR activator 103.2 | AHR act cf inactive | PXR counter inactive
CC(=O)N1Cc2cc([N+](=O)[O-])ccc2Oc2ccccc21	none
CCOC(=O)c1c(C)[nH]c(C(=O)N/N=C\c2ccccc2Cl)c1C	AHR activator 81.5 | AHR act cf 73.3 | PXR counter 14.7
O=C(Nc1ccccc1)c1oc2ccccc2c1NC(=O)C1CC1	AHR activator 103 | AHR act cf inactive | PXR counter 51
CC(C)c1ccc(NC(=O)c2sccc2-n2cccc2)cc1	AHR activator 84.4 | AHR act cf 112.5 | PXR counter 45.9
COc1cc2c(cc1OC)CN(CC(=O)Nc1ccc(C)c(S(=O)(=O)N3CCOCC3)c1)CC2	none
CC(C)(C)n1nnnc1CN(Cc1ccco1)Cc1cc2cc3c(cc2[nH]c1=O)OCO3	AHR activator 111.4 | AHR act cf 95.9 | PXR counter 197.0
C[C@H](NC(=O)[C@@H]1CSC2c3ccccc3C(=O)N21)C(=O)NCCc1ccccc1 (stereo partly specified)	AHR activator 124 | AHR act cf 107 | PXR counter 59
